Source: PubChem (National Center for Advancing Translational Sciences (NCATS))
SARS PLP yeast = qHTS of Yeast-based Assay for SARS-CoV PLP; S. cerevisiae expressing SARS-CoV PLpro, growth rescue; Potency, µM (highest dose often 32.9 µM), most hits filed as activators; 330,000 compounds, 0.19% hits; AID 485353, 2010; calls by dose curve; note: nearly all actives have a fitted effect of over 55% in size
Pf growth 96h = Primary qHTS for delayed death inhibitors of the malarial parasite plastid, 96 hour incubation. P. falciparum luciferase reporter growth, 96 h. Potency, µM (highest dose often 28.7 µM), usual class: inhibitors. 320,000 compounds, 6.9% hits
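Plates of compound plus infected erythrocytes (2% hematocrit, 0.05% parasitemia final) incubate 96 hours, 37 C, 5% CO2. Detection reagent added; reduced luminescence from the parasites' luciferase reporter flags inhibition.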
Sm TGR block = qHTS Assay for the Inhibitors of Schistosoma Mansoni Peroxiredoxins; Potency, µM (series often up to 114 µM), most hits filed as inhibitors; purified TGR, DTNB reduction, TNB absorbance 405 nm; Schistosoma mansoni thioredoxin glutathione reductase (TGR), Q962Y6; AID 485364, 2010; 360,000 compounds, 3% hits; note: nearly all actives have a fitted effect of over 60% in size
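Kinetic colorimetric format: TGR-catalysed, NADPH-driven DTNB reduction monitored via TNB absorbance. Enzyme dispensed at 20 nM; compound exposure 15 min at room temperature before reaction start.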
Pf growth 48h = Primary qHTS for delayed death inhibitors of the malarial parasite plastid, 48 hour incubation | 310,000 compounds, 5.9% hits | P. falciparum luciferase growth in erythrocytes, 48 h | Potency, µM (top dose mostly 28.7 µM), hits mostly inhibitors
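Erythrocytes infected with P. falciparum carrying an integrated firefly luciferase reporter (2% hematocrit, 0.1% parasitemia final) were exposed to compounds in RPMI 1640 with 0.5% Albumax at 37 C, 5% CO2. Growth inhibition was scored as reduced luminescence.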
A number is an active result; . = inactive; ? = inconclusive; / = no result given; [ ] = dose if it differs, or a comment. Most compounds without a hit are left out; they make up all but 12% or so of the library. Unless noted, calls come from the whole dose curve; as a rule, active = well fitted curve in the direction sought with a large enough effect; inconclusive = small, poorly fitted or top-dose-only effect, or another doubt; inactive = no such curve, though single readings can be large; an effect the other way counts as inactive or inconclusive.

SMILES | SARS PLP yeast | Pf growth 96h | Sm TGR block | Pf growth 48h
CC(C)Cc1nc2oc3c(N4CCN(CCO)CC4)ncnc3c2c2c1CCCC2 | . | ? | . | ?
CCOC(=O)C1CCN(S(=O)(=O)c2ccc3c(c2)CC(C)N3C(=O)C2CC2)CC1 (stereo unspecified) | . | ? | . | ?
COc1ccc(OC)c(-c2cc(C(=O)N3CCc4ccccc4C3)no2)c1 | . | 9.3µM | . | .
CCCCSc1cnn(-c2ccccc2)c(=O)c1SCCCC | . | 11.7µM | . | 11.7µM
CCOC(=O)c1c(C)[nH]c(C)c1S(=O)(=O)N1CCCC(C(=O)N2CCN(c3cccc(C)c3C)CC2)C1 (stereo unspecified) | / | / | . | /
CN1C(=O)C(N=Nc2ccccc2C(=O)O)N(C)C1=S (stereo unspecified) | . | ? | / | ?
CNC(=S)N1CCN(c2nc(-c3cccc(OC)c3)cs2)CC1 | . | 12µM | . | .
CCn1nc(C)cc1C(=O)Sc1cccc(Br)c1 | . | . | 5.6µM | .
Cc1cc(C)cc(NC(=O)c2cccc3c2C(=O)N(C2CCCCC2)C3)c1 | / | 12µM | . | ?
CCn1c(CN2CCCCC2)nc2cc(NC(=O)COc3ccccc3C(C)(C)C)ccc21 | / | / | . | /
COc1ccc(C(=O)CN2CCN(c3ccc(Cl)cc3)CC2)cc1OC | . | . | 35.5µM | .
COC(=O)CCC(=O)OC1(C)C(=O)C=C2C=C3CCCN3C=C2C1=O (stereo unspecified) | . | . | ? | .
COc1cccc(C2=Nn3c(nnc3-c3ccccc3O)SC2)c1 | . | . | . | 13.1µM
Cc1nc(SCC(N)=O)[nH]c(=O)c1Cc1ccc(OC(C)C)cc1 | . | 1.7µM | . | ?
Cc1nc2scc(C)n2c(=O)c1S(=O)(=O)Nc1cccc(C(F)(F)F)c1 | / | / | . | /
CCc1nc(OCC(=O)c2ccccc2)c(C#N)c2c1COC(C)(C)C2 | . | 11.7µM | . | /
O=C(NCC1CCCO1)c1cc2c([nH]c3ccccc32)c(-c2cccc(Br)c2)n1 (stereo unspecified) | . | 3.7µM | . | ?
COc1ccc(-c2ccc([C@H]3[C@H]4C=CC[C@@H](C)[C@@H]4C(=O)N3Cc3ccccc3)c(F)c2)cc1C | . | ? | . | 10.4µM
CCN1CCc2c(C#N)c(N3CCCCC3)nc(NCc3ccccc3)c2C1 | / | 2.6µM | . | ?
Cc1ccc(N(Cc2ccco2)C(=O)c2ccc(N3CCCCC3)c([N+](=O)[O-])c2)cc1 | . | 11.7µM | . | .
CC(C)C[C@@]12C(=O)N(c3cccc(F)c3)C(=O)N1[C@H](c1ccc(Br)cc1)[C@@H]1C(=O)N(C(C)(C)C)C(=O)[C@@H]12 | . | 5.22µM | . | 13.1µM
N#CC1=C(Nc2ccccc2)SC=C(c2ccc(Cl)c(Cl)c2)N=C1N1CCOCC1 | . | ? | . | 13µM
CN1CCN(c2ccccc2NC(=O)COc2ccc(Br)cc2)CC1 | . | 1.9µM | . | /
CC(Oc1ccc(F)cc1)C(=O)Nc1cc(S(=O)(=O)N2CCCCC2)ccc1N1CCOCC1 (stereo unspecified) | . | 9.3µM | . | 8.3µM
O=C(N/N=C/C=C\c1ccco1)c1ccccn1 | . | . | 10µM | .
SMILES | SARS PLP yeast | Pf growth 96h | Sm TGR block | Pf growth 48h
O=c1c2ccccc2nc2n1CCO2 | . | . | . | /
COc1ccc(CC(=O)NCc2ccccn2)cc1OC | . | 4.7µM | . | 10µM
O=C(O)Cc1ccc(NC(=S)Nc2cccc(Cl)c2Cl)cc1 | . | . | ? | .
COc1ccc(NC(=O)CN2CCN(Cc3ccc(F)cc3)S2(=O)=O)cc1Cl | / | / | . | /
CC(C)(C)C1CCc2nc(NC(=O)c3cccc(Cl)c3)sc2C1 (stereo unspecified) | / | / | . | /
CCC1CN(C(=O)N2CCC(C(=O)NCc3cc(OC)ccc3OC)CC2)c2ccccc2O1 (stereo unspecified) | / | / | . | /
CCC1CCCCN1CC(=O)c1c(C)[nH]c2cc(C)ccc12 (stereo unspecified) | . | . | 44.7µM | .
Cc1cc2c(c(=O)n1Cc1ccccc1)C1O[C@](c3ccsc3)(Cc3ccccc31)O2 | .[6.58 µM] | ? | .[22.9 µM] | 1.2µM
CCn1nc(C)cc1C(=O)Sc1ccc(Cl)cc1Cl | . | . | 3.5µM | .
COCCN(Cc1cc2c(C)cc(C)cc2nc1Cl)C(=O)c1ccccc1F | . | 1.9µM | . | ?
CCC(=O)N1c2ccccc2NC2=C(C(=O)CC(c3ccco3)C2)C1c1ccco1 (stereo unspecified) | ? | / | ? | .
NCCCC(N)CC(=O)NCC1NC(=O)C(CO)NC(=O)C(N)CNC(=O)C(C2CCN=C(N)N2)NC(=O)/C(=C/NC(N)=O)NC1=O (stereo unspecified) | / | . | / | .
O=S1(=O)c2ccccc2C(CCO)N1Cc1ccccc1 (stereo unspecified) | . | . | 28.2µM | .
CC(=O)c1c(C)[nH]c(C(=O)OCC(=O)N2CCc3ccccc3C2)c1C | . | ? | . | ?
CCCCc1nn2c(=O)cc(COC(=O)c3ccccc3NC(=O)c3cccc(C)c3)nc2s1 | / | / | . | /
Cc1cc(NC(=O)C2CC(=O)OC2c2ccccc2)no1 (stereo unspecified) | . | . | . | .
O=C1NC(=S)NC(=O)C1=Cc1ccc(Br)s1 | . | ? | 20µM | .
CCn1c(=O)c(=O)[nH]c2cc(C(=O)NCc3ccc(F)cc3)ccc21 | . | . | . | .
CCn1nc(C(=O)Nc2ccc(S(=O)(=O)Nc3ncccn3)cc2)c2ccccc2c1=O | . | . | . | .
CCOCCCNC(=O)CCCOc1ccccc1 | . | 4.65µM | . | .
CC(CNC(=O)CCC(=O)N1CCOc2ccc(Cl)cc21)c1ccccc1 (stereo unspecified) | . | 13.1µM | . | ?
O=S(=O)(c1ccc(Br)cc1)c1cnc2ccccc2n1 | . | 11.7µM | 14.1µM | ?
COCCN1CCn2c(nc3cc(NC(C)=O)ccc32)C1 | . | . | 14µM | .
COc1ccc(CNC(=O)c2cc3ccccn3n2)c(OC)c1 | / | / | . | /
Cc1ccc2c3c1C1(C(=O)N3C(C)(C)CC2C)C(C#N)=C(N)Oc2cc(O)ccc21 (stereo unspecified) | . | . | . | .
SMILES | SARS PLP yeast | Pf growth 96h | Sm TGR block | Pf growth 48h
COC(=O)/C=C/CC(C)OS(N)(=O)=O (stereo unspecified) | . | . | . | .
Cn1c(CN2CCCCC2)nc2cc(NS(=O)(=O)c3ccc(Cl)cc3)ccc21 | . | . | . | .
O=C1NC(=S)NC(=O)C1=Cc1cccc2cc3ccccc3cc12 | . | ? | ? | ?
CCOC(=O)c1c(NC(=O)/C=C/c2ccc(OCC)c(OC)c2)sc2c1CCC2 | / | / | . | /
CCc1ccc(-n2c(=O)c3cccnc3n2CC(=O)Nc2cc(F)ccc2F)cc1 | / | / | . | /
OC(COc1ccc2ccccc2c1)CN1CCN(c2ccc(F)cc2)CC1 (stereo unspecified) | . | . | . | .
COc1ccc(-c2nc(C(=O)NCC3CCCO3)cc3c2[nH]c2ccccc23)cc1 (stereo unspecified) | . | 7.38µM | . | 5.22µM
Oc1ccc(Br)cc1CNc1cnc2ccccc2c1 | . | 12µM | . | ?
COc1ccc(NC(=O)c2cc(-c3ccc(C)cc3O)n[nH]2)c(OC)c1 | . | ? | . | .[0.00184 µM]
Nc1c2c(nc3ccccc13)CCCC2O (stereo unspecified) | / | 11µM | / | .
N#Cc1c(-n2ncnc2-c2ccc(F)cc2)sc2c1CCCCC2 | / | / | . | /
COc1ccc(OC)c(Nc2nc(-c3sc(NC(=O)CC(C)C)nc3C)cs2)c1 | . | 10.4µM | . | 6.57µM
Fc1ccc(N2CCN(c3nc(-c4ccco4)cc(C(F)(F)F)n3)CC2)cc1 | . | . | . | .
Cc1ccc(C)c(NC(=O)c2cc(S(=O)(=O)N3CCCc4ccccc43)ccc2F)c1 | / | / | . | /
